Screening data (PubChem)
BCR signal inh = qHTS Assay to Find Inhibitors of Chronic Active B-Cell Receptor Signaling. AID 493014, 2011. ABC-DLBCL IkBa-CBG/CBR reporter, luminescence ratio, 4 h. Potency, µM (titrated, usually from 46.1 µM), hits mostly inhibitors. 0.05% of 340,000 active; active = well fitted inhibition curve with a large enough effect in the signal ratio, with a control signal flat, not every such curve was filed as active; inconclusive = small, poorly fitted or top-dose-only effect, or effect the other way, or a change in a side signal; the % refers to the signal ratio
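TMD8 ABC-DLBCL cells carrying doxycycline-inducible green luciferase fused to IkappaBalpha plus unfused red luciferase were exposed to compounds (up to 46 uM) for 4 hrs at 37C. Activity came from the overlap-corrected green/red luminescence ratio.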
TDP1 cell noCPT = qHTS for Inhibitors of human tyrosyl-DNA phosphodiesterase 1 (TDP1): qHTS in cells in absence of CPT. Potency, µM (series often up to 46.2 µM), most hits filed as inhibitors. 15% of 420,000 active. DT40 Tdp1-/- hTDP1 cells, no CPT, ATP luminescence, 48 h; also: nearly all actives have a fitted effect of over 55% in size
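Cells were dispensed at 400 per well, compounds added by pin tool, plates incubated ≥48 hr at 37 °C, then CellTiter-Glo added for 30 min at room temperature before luminescence reading. Line: DT40 Tdp1-/- complemented with hTDP1; camptothecin omitted.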
DT40 TDP1 CPT = qHTS for Inhibitors of human tyrosyl-DNA phosphodiesterase 1 (TDP1): qHTS in cells in presence of CPT; chicken DT40 Tdp1-/-;hTDP1 cells + 20 nM CPT, ATP luminescence, 48 h; Potency, µM (highest dose often 46.2 µM), hits mostly inhibitors; 12% of 420,000 active; also: nearly all actives have a fitted effect of over 55% in size
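Chicken DT40 Tdp1-/- cells stably complemented with human TDP1 were seeded at 400 cells/well in medium containing 20 nM camptothecin, exposed to pin-transferred compounds, and grown at 37 °C for at least 48 hr. Viability was read as ATP luminescence.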
MCF10A rereplic = A quantitative high throughput screen for small molecules that induce DNA re-replication in MCF 10a normal breast cells; Potency, µM (doses to about 46.1 µM), hits mostly activators; AID 624296, 2012; MCF 10A DNA re-replication, Hoechst nuclear intensity, 48 h; 2.9% of 350,000 active; also: nearly all actives have a fitted effect of over 50% in size
SW480 rerep = A quantitative high throughput screen for small molecules that induce DNA re-replication in SW480 colon adenocarcinoma cells. AID 624297, 2012. SW480 DNA re-replication, Hoechst DNA content imaging, 48 h. 1.8% of 340,000 active. Potency, µM (doses to about 46.1 µM), usual class: activators; also: nearly all actives have a fitted effect of over 55% in size
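Readout is total intensity of Hoechst-stained nuclei, excited at 405 nm and collected at 500-530 nm. Compound treatment lasted 48 hr at 37 C in 5% CO2 before staining.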
IL-1B inflam inh = qHTS for Inhibitors of Inflammasome Signaling: IL-1-beta AlphaLISA Primary Screen; AID 743279, 2014; activity change, % at 57.5 µM; THP-1 LPS/ATP IL-1B secretion, AlphaLISA, 16 h; hits give low values; 4.7% of 360,000 active; in the data active = activity change below about -50%; inconclusive = mostly about -30% to -49%
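THP-1 cells pretreated 1 hr with compounds (up to 57.5 uM final), then stimulated with LPS (250 ng/mL final) plus ATP (1.25 mM final); secreted IL-1B measured by AlphaLISA after 16 hr, decreased signal indicating inhibition.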
A number is an active result; 0 = inactive; ? = inconclusive; - = no result given; ! = a repeat was not active; [ ] = dose if it differs, or a comment. Rows were chosen to be rich in hits. Some 19% of all compounds tested hit in one or more screens of this group. Unless noted, calls follow the shape of the dose curve; as a rule, active = well fitted curve in the direction sought with a large enough effect; inconclusive = small, poorly fitted or top-dose-only effect, or another doubt; inactive = no such curve, though single readings can be large; an effect the other way counts as inactive or inconclusive.

SMILES	BCR signal inh	TDP1 cell noCPT	DT40 TDP1 CPT	MCF10A rereplic	SW480 rerep	IL-1B inflam inh
CN(CC(=O)Nc1c(Cl)cccc1Cl)C(=O)CCNS(=O)(=O)c1ccccc1C(F)(F)F	0	?	?	0	0	0
Cc1ccc2oc(-c3ccc(C)c(NC(=O)/C=C/c4ccco4)c3)nc2c1	-	0	0	-	-	-
COc1ccc(C(=O)NNc2ncnc3c2cnn3-c2ccccc2)cc1	?	0	0	-	-	-
CCN1CCN(Cc2c(O)ccc3c2O/C(=C\C=C\c2ccccc2)C3=O)CC1	?	12µM	26µM	?	?	-100
Cc1cc(C)cc(-n2ncc3c2CCCC3NC(=O)c2cc(C)oc2C)c1 (configuration not stated)	0	23.1µM	?	0	0	0
O=C(O)CCSc1ccccn1	0	0	0	0	0	0
O=C(Nc1nc2c(F)cc(F)cc2s1)c1ccccn1	?	0.731µM	0.651µM	0	0	0
Cc1ccc(CNC(=O)CN(C(=O)C2(C)CC(=O)N=C3C=CC=CN32)c2cccc(C)c2C)cc1 (configuration not stated)	0	0	0	0	0	0
O=C(/C=C/Sc1ccccc1)c1ccccc1	?	5.17µM	5.8µM	5.17µM	20.6µM	-103.7
COC(=O)c1cnc(Nc2nc(CN)cs2)nc1C(F)(F)F	-	?	0	-	-	0
COc1ccc(NC(=O)CSc2nnc3n2CCCCC3)cc1S(=O)(=O)N(C)C	-	0	0	-	-	0
COc1cnc(-c2cccc(C(F)(F)F)c2)c(NC(=O)c2cc3ccccc3s2)n1	-	10µM	18µM	-	-	0
Cc1ccc(S(=O)(=O)N(Cc2ccc([N+](=O)[O-])cc2)C(=O)N2CCN(C)CC2)cc1	0	0	0	0	0	0
CCN(CC)c1ccc(-c2nc3cnccn3c2NC2CCCC2)cc1	0	?	20.6µM	16.4µM	20.6µM	?
O=C(CN1C(=O)NC2(CCCC2)C1=O)Nc1cc(S(=O)(=O)N2CCOCC2)ccc1OCC(F)(F)F	0	0	0	0	0	0
CCOC(=O)N1CCN(c2ccc([N+](=O)[O-])cc2)CC1	?	?	?	0	0	0
COc1ccc(N2CCN(CC(=O)c3ccccc3)CC2)cc1	0	?	?	0	0	0
COc1ccc(OC)c(NC(=O)CSc2nncc(=O)n2N)c1	0	0	0	0	0	0
O=C(Nc1nc(-c2ccccn2)cs1)c1ccc(Cl)s1	0	0.92µM	1.03µM	0	0	0
Cc1ccc(-c2nnc(NCc3ccccc3)c3ccccc23)cc1	?	?	?	0	0	-84
CCCN(CC(=O)Nc1ccccc1OC)C(=O)CSC(=S)N1CCCC1	0	0	?	0	0	0
CCn1c(SC(C)C(=O)OC)nnc1-c1c[nH]c2ccccc12 (configuration not stated)	0	23µM	?	0	0	?
OC(CN(Cc1ccccc1)Cc1ccccc1)c1ccccc1 (configuration not stated)	-	18µM	16µM	?	?	0
COCCCNC(=O)CSc1nc2cc3c(cc2c(=O)n1CCCCCC(=O)NCCc1ccc(OC)c(OC)c1)OCO3	0	0	0	-	-	-
OCCCNCc1cc2ccc(F)cc2nc1N1CCN(c2cccc(Cl)c2)CC1	-	0	0[9.04 µM]	-	-	-
SMILES	BCR signal inh	TDP1 cell noCPT	DT40 TDP1 CPT	MCF10A rereplic	SW480 rerep	IL-1B inflam inh
COc1ccc2[nH]cc(CCNc3cc(-c4cccc(C#N)c4)ncn3)c2c1	-	?	20.6µM	-	-	-
O=S1(=O)CCOC[C@H](Cc2ccccc2)N1Cc1cccc(F)c1	-	?	0	0	0	0
C=CCn1c(SCc2ccc(C#N)cc2)nnc1-c1ccc(C)cc1	0	16.4µM	?	0	0	0
CCC1CCCCN1S(=O)(=O)c1ccc(NC(=O)c2nc(SC)ncc2Cl)cc1 (configuration not stated)	-	23µM	21µM	-	-	-
O=C(CCC(=O)N1CCN(c2cccc(Cl)c2)CC1)N1CCN(c2ccccc2)CC1	0	8.2µM	18µM	0	0	0
COc1ccc(C2C(C(=O)O)c3ccccc3C(=O)N2Cc2ccco2)cc1 (configuration not stated)	0	0	0	?	0	0
COCCCNC(=O)CN(c1ccc(F)cc1)S(=O)(=O)c1ccc2c(c1)OCCO2	0	0	0	0	0	0
O=C(O)c1nc(-c2ccccc2)c(C(=O)NC2CC2)[nH]1	-	0	0	-	-	0
COC(=O)c1ccccc1NC(=O)c1ccc(COc2cc(C)cc(C)c2)o1	0	23µM	?	?	0	0
COc1cccc(-n2c(=O)c3sc4ccccc4c3n(CC(=O)Nc3ccccc3OC)c2=O)c1	-	15µM	9.2µM	-	-	-
CN1C(=O)/C(=C/c2coc3ccc(O)cc3c2=O)SC1=S	0	?	?	0	0	0
CN1CCN(C(=O)C23CC4CC(C2)CC(c2ccccc2)(C4)C3)CC1	0	?	?	?	0	-53
CCOC(=O)C1=CCCN(S(=O)(=O)c2ccc(C)cc2)C1	-	21µM	?	-	-	0
Cc1c(C(=O)NCc2ccccc2)sc2nc3n(c(=O)c12)CCC3	-	0	0	-	-	-
CN(Cc1ccco1)C(=O)c1ccc2c(c1)N(Cc1ccccc1F)C(=O)c1ccccc1S2	0	?	21µM	-	-	-
CC=CC1=C(C(=O)O)N2C(=O)[C@H](NC(=O)[C@H](N)c3ccc(O)cc3)[C@@H]2SC1	-	-	-	0	0	-
Cc1ccc(C2(c3noc(CN4CCC(c5ccncc5)CC4)n3)CCCC2)cc1	0	18.4µM	13µM	0	0	0
COc1cccc(C(=O)Nc2ccccc2C(=O)OCc2cc(=O)n3c(C)csc3n2)c1	-	0	0	-	-	-
Cc1cccc(C(=O)OCN2C(=O)c3ccccc3C2=O)c1[N+](=O)[O-]	0	0	0	0	0	0
O=C(O)CCC(=O)Nc1ccc(-c2nc3ccc(C(=O)c4ccccc4)cc3[nH]2)cc1	0	0	0	?	0	0
Cc1cccc(CNC(=O)c2sc3ncnc(N(C)C4CCCCC4)c3c2C)c1	0	20.6µM	18.4µM	-	-	-
CC(NC(=O)C1CCN(S(=O)(=O)c2ccc3c(c2)oc(=O)n3C)CC1)c1ccccc1 (configuration not stated)	-	0	0	-	-	-
O=C(CSc1ccc(Cl)cc1)N1CCN(c2ccc([N+](=O)[O-])cc2Cl)CC1	0	18µM	?	?	0	-62
CC(C)(C)OC(=O)N(Cc1ccccc1)Cc1cccc(OCc2cccc(NC(=O)C3CC3)c2)c1	-	?	?	0	0	?
